TWEAK Fn14 block – inhibitors of TWEAK-Fn14 signaling, primary screen, luciferase reporter cells, uHTS; TWEAK-stimulated Fn14 reporter cells, luciferase luminescence, 8 h; inhibition, % at 10 µM; hit rate 2% among 360,000; in the data active means inhibition above about 50%
HSP90 inh – HSP90 inhibitors, primary screen, cell lysate, luminescence; hit rate 0.91% among 290,000; Heat shock protein HSP 90 (rabbit reticulocyte lysate; luciferase refolding); inhibition, % at 5.6 µM; AID 1789, 2009; Rabbit reticulocyte lysate, luciferase refolding luminescence, 3 h;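 active means inhibition above the screen-wide mean plus 3 SD, computed separately per campaign, cut at about 16% in these data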;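 further: 0% = DMSO wells and 100% = 60 µM geldanamycin wells; inhibitors lower the luminescence because luciferase stays unfolded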
LGR2 antag – inhibitors of bursicon-induced LGR2 CRE-luciferase signal, primary screen, cell-based, HEK293, CRE-luciferase reporter, bursicon stimulation | AID 720647, 2013 | bursicon-stimulated, 4 h | hit rate 0.35% among 380,000 | inhibition, % at 9.99 µM | Drosophila bursicon receptor LGR2 (rickets);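 active means drop in luminescence signal, shown as inhibition above about 50% in the replicate tests, limit read from the data, passing the limit was not always enough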;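 further: agonist challenge used bursicon conditioned medium at about half maximal strength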
TROY signal inh – inhibitors of TROY-driven NF-kB signaling, primary screen, Q293 LMP1-TROYcd cells, NF-kB luciferase, uHTS; inhibition, % at 10 µM; Q293 LMP1-TROYcd NF-kB luciferase reporter, 4 h; hit rate 0.98% among 360,000;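 active means compounds whose plate-normalised and pattern-corrected inhibition of the luciferase reporter signal at the single screening dose is 50% or more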
* marks the source's active call; other numbers are inactive results; x = no result given. Compounds with a hit are over-represented: about 2.2% of the library has one in this group of screens.

SMILES | TWEAK Fn14 block | HSP90 inh | LGR2 antag | TROY signal inh
O=C(C[C@H]1CC[C@@H](NC(=O)C2CC2)[C@@H](CO)O1)NCCCN1CCOCC1 | x | x | 7.1 | x
Cc1nnsc1S(=O)c1ccc(Br)cc1 (stereo not drawn) | 4.8 | -1.4 | 1.9 | 0.8
C[C@H]1CN([C@@H](C)CO)C(=O)c2cccc(NC(=O)Nc3ccc(F)cc3)c2O[C@H]1CN(C)C(=O)Nc1ccc(F)cc1 | x | x | 4.4 | x
CCCNC(=O)C[C@H]1C[C@@H]2c3cc(NC(=O)CC4CC4)ccc3O[C@@H]2[C@@H](CO)O1 | x | x | 3.9 | x
CCOC(=O)c1c(S(=O)(=O)N2CCCC(C(=O)Nc3ncccc3C)C2)c(C)n(C)c1C (stereo not drawn) | 8.7 | -8.1 | -1.8 | -22.4
CCC(=O)N1CC2(CCN(Cc3ccncc3)CC2)c2c(n(C)c3cc(OC)ccc23)[C@H]1CO | x | x | -9.5 | x
O=C(COC(=O)CCN1C(=O)/C(=C\C=C\c2ccccc2)SC1=S)Nc1cc(F)ccc1F | 54.6* | -1.0 | 0.1 | 25.4
Cc1nc(C)c(C(=O)Nc2nc3c(C)cccc3s2)o1 | 70.2* | 2.7 | -5.5 | 35.3
COc1cccc(-c2csc(NC(=O)Nc3ccccc3)n2)c1 | 85.8* | 4.5 | -9.5 | 57.8*
CC(C)C#Cc1ccc2c(c1)O[C@@H](CN(C)Cc1cncnc1)[C@@H](C)CN([C@H](C)CO)S2(=O)=O | x | x | 6.7 | x
Cc1nnc(SCC(=O)Nc2ccccc2NC(=O)CSc2nnc(C)s2)s1 | 8.6 | -0.8 | 1.2 | -2.0
COC(=O)c1ccccc1NC(=O)c1ccc(-c2ccc(Br)cc2)o1 | 77.4* | 11.9 | -19.2 | 80.7*
CCCC#Cc1cnc2c(c1)C(=O)N([C@@H](C)CO)C[C@@H](C)[C@H](CN(C)C(=O)c1ccc(F)cc1)O2 | x | x | 0.3 | x
O=C(C[C@H]1C=C[C@H](NC(=O)Nc2cccc(F)c2)[C@@H](CO)O1)NCC1CC1 | x | x | -11.2 | x
Nc1c(S(=O)(=O)c2ccccc2)c2nc3ccccc3nc2n1/N=C/c1cccc(O)c1 | 73.2* | 5.2 | x | 16.4
O=C(Nc1nc2ccccc2[nH]1)c1cccc([N+](=O)[O-])c1 | 1.5 | 2.9 | -57.2 | -58.5
O=C(COC(=O)c1ccccc1-n1cnnn1)c1ccc(F)cc1 | 52.8* | x | -37.1 | 64.1*
Cc1ccc(C2=NS(=O)(=O)N(C)C(C(=O)NCc3cccs3)=C2)cc1 | 16.1 | -1.3 | 6.7 | 1.6
CCOCCCNC(=O)C(NC(=O)CNC(C)=O)c1ccc(C)cc1 (stereo not drawn) | 73.1* | -1.5 | x | -10.1
CN(C)c1ccc(NC(=O)c2cccc(C(=O)Nc3ccc(N(C)C)cc3)n2)cc1 | 50.6* | -2.9 | -15.0 | 11.4
Cc1nn(-c2ccccc2)c(C)c1/C=N/NC(=O)CSc1nnc(SCc2ccc(Cl)cc2)s1 | 83.3* | -1.1 | x | 18.1
O=C(CCCl)Nc1nc2c(s1)CCc1ccccc1-2 | 2.7 | -2.0 | 8.3 | -20.8
COc1cc2c(c(OC)c1OC)-c1ccc(OC)c(=O)cc1C(N)CC2 (stereo not drawn) | 63.6* | x | 2.1 | 19.4
O=S(=O)(c1ccc(F)cc1)N1CCCCN2[C@H](CO)[C@H](c3ccc(C#CC4CC4)cc3)[C@H]2C1 | x | x | 9.6 | x
Cc1ccccc1S(=O)(=O)Nc1ccc2c(c1)C(=O)N(C)[C@H]1CC[C@H](CC(=O)O)O[C@@H]1CO2 | x | x | -5.2 | x
SMILES | TWEAK Fn14 block | HSP90 inh | LGR2 antag | TROY signal inh
COc1ccc(-c2nc(NC(=O)c3c(C)noc3C)sc2C)cc1 | 24.7 | x | -8.3 | 12.7
COc1ccc(NC(=O)Nc2ccc3c(c2)CC(=O)N([C@H](C)CO)C[C@H](C)[C@@H](CN(C)Cc2ccc(Cl)c(Cl)c2)O3)cc1 | x | x | 21.6 | x
CC1CN(c2ncnc3c2cnn3-c2ccc(Cl)cc2)CC(C)O1 (stereo not drawn) | 50.0 | 16.4* | -41.7 | 54.8*
C[C@@H]1CCCCO[C@@H](CN(C)Cc2ccc3c(c2)OCO3)[C@H](C)CN([C@H](C)CO)C(=O)c2cc(NC(=O)c3ccccc3)ccc2O1 | x | x | 8.7 | x
CCCCCCCCCCCCCCCC[n+]1cccc2ccccc21 | 72.1* | -0.1 | 5.7 | 53.7*
C[C@@H]1CCCCO[C@@H](CN(C)Cc2ccc(Cl)c(Cl)c2)[C@@H](C)CN([C@H](C)CO)C(=O)c2cc(NC(=O)NC3CCCCC3)ccc2O1 | x | x | -12.4 | x
O=C(CSc1n[nH]c(=O)[nH]c1=O)NC1CCCCC1 | -7.7 | 16.8* | -19.7 | -17.9
CCN(C[C@H]1N[C@@](CC)(C(=O)OC)[C@H]2C(=O)N(C)C(=O)[C@@H]12)S(=O)(=O)c1ccc(C(C)(C)C)cc1 | 53.7* | x | -2.4 | -2.9
COc1ccc2c3c(n(C)c2c1)[C@H](CO)N(S(C)(=O)=O)CC31CCN(Cc2nccs2)CC1 | x | x | 3.2 | x

Screening results as filed in PubChem BioAssay.
